The text below walks through data of PubChem BioAssay (NCATS).

Values without a mark were called inactive. Records with an inconclusive call do not appear. Calls of active or inactive are those of the source. Calls come from the whole dose curve; as a rule, active = well fitted curve in the direction sought with a large enough effect; inconclusive = small, poorly fitted or top-dose-only effect, or another doubt; inactive = no such curve, though single readings can be large; an effect the other way counts as inactive or inconclusive. Positions of bridges follow the written chain, without caps; N, C: chain ends. Non-standard residues stand in square brackets, D forms with d. Residues, ends and D or L forms follow the SMILES beside them. ξ: configuration not given here. *: point of attachment. Octanoyl(6-Me) = CCC(C)CCCCC(=O)*; ξThr(3R) = C[C@@H](O)C(N)C(=O)O; dDab = NCC[C@@H](N)C(=O)O; Dab = NCC[C@H](N)C(=O)O

Assay [1] deals with Phospholipid hydroperoxide glutathione peroxidase GPX4 (Homo sapiens) (UniProt P36969). The assay is described as follows: Primary qHTS Assay for Inhibitors of Recombinant Selenoprotein Glutathione Peroxidase 4 (GPX4) (AID 1845192). For activity change, negative = inhibition: series mostly up to about 50 µM; % is set by controls: 0 for no effect and ±100 for the full control effect. Note: nearly all actives have a fitted effect of over 65% in size. The method, boiled down:
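NADPH consumption followed by fluorescence at 340/450 nm, t=0 and after 15 min at room temperature. Reaction started with cumene hydroperoxide (0.5 mM final) after 30 min compound–GPX4 preincubation; final 200 nM GPX4, 100 nM GR, 1 mM GSH, 0.5 mM NADPH.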
(Quantitative high-throughput screening tests each substance at several concentrations.)

Assay [2] has as its target Luciferin 4-monooxygenase (Photinus pyralis) (UniProt P08659). The assay is described as follows: Primary firefly luciferase (FLuc) qHTS assay for identification of artifact compounds. (AID 1845220).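 For activity change, negative = inhibition: series mostly up to about 54 µM; plate controls were DMSO vehicle for no effect and no enzyme for full effect.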 Note: nearly all actives have a fitted effect of over 60% in size. The method, boiled down:
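Cell-free, 1536-well qHTS. Buffer pH 7.6 with 0.01% Tween-20 and 0.05% BSA; 10 uM D-luciferin, 10 uM ATP; 10 nM P. pyralis luciferase; luminescence after 5 min.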

A short description of assay [3]: Primary fluorescence-based thiol-reactive (MSTI) qHTS assay for identification of artifact compounds. (AID 1845221).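 Note: series mostly up to about 54 µM; thiol-reactive compounds lower the probe fluorescence signal; nearly all actives have a fitted effect of over 65% in size.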 The gist of the method:
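Probe: MSTI 4 uM, PBS pH 7.4, 2% DMSO. Incubation 1 h, RT, light-protected. Readout fluorescence 525/598 nm.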

The test system of assay [4] is Nanoluciferase (engineered Oplophorus gracilirostris luciferase). Kind of assay: Primary Nanoluciferase (NLuc) qHTS assay for identification of artifact compounds. (AID 1845222).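 Note: series mostly up to about 54 µM; 0% = DMSO and -100% = no enzyme.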 The method, boiled down: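 Compounds are pinned into diluted (1:55) conditioned medium of NLuc-expressing S16 cells and held 15 min at room temperature protected from light. Nano-Glo substrate follows, and luminescence is read 5 min later.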

A short description of assay [5]: Primary redox qHTS assay for identification of artifact compounds. (AID 1845223).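 Note: 0% = DMSO and 100% = reference compound.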 The method, boiled down: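 Redox-cycling detection via DTT (250 uM final) oxidation coupled to Amplex Red (25 uM)/HRP (250 mU/mL) in HBSS. 15 min preincubation plus 30 min after DTT, room temperature. Ex/Em 525/598 nm; 4-parameter Hill fit against DMSO and 10 uM DA3003.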
Assay [6] can be described thus: Quantitative High-Throughput drug screen in 47 multiple myeloma cell lines against the NCATS MIPE library collection: FR4_PLB cell viability assay (AID 1918924; note: nearly all actives have a fitted effect of over 35% in size; note: potency is the fitted concentration of half-maximal effect). The gist of the method: (§1)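 Approved and investigational drugs from MIPE 4.0 were added by pin tool to 500 cells per well. After 48 hours at 37C, ATP-based CellTiter-Glo luminescence indicated remaining viability.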

The nature of assay [7]: Quantitative High-Throughput drug screen in 47 multiple myeloma cell lines against the NCATS MIPE library collection: Delta47_JCRB cell viability assay (AID 1918925; note: nearly all actives have a fitted effect of over 45% in size; note: potency is the fitted concentration of half-maximal effect). The gist of the method:
as §1

Assay [8] is described as follows: Quantitative High-Throughput drug screen in 47 multiple myeloma cell lines against the NCATS MIPE library collection: EJM_DSMZ cell viability assay (AID 1918926; note: nearly all actives have a fitted effect of over 30% in size; note: potency is the fitted concentration of half-maximal effect). The method, boiled down: as §1
Assay [9] is described as follows: Quantitative High-Throughput drug screen in 47 multiple myeloma cell lines against the NCATS MIPE library collection: AMO1_DSMZ cell viability assay (AID 1918927; note: nearly all actives have a fitted effect of over 30% in size; note: potency is the fitted concentration of half-maximal effect). The method, boiled down: as §1
Assay [10] in a line: Quantitative High-Throughput drug screen in 47 multiple myeloma cell lines against the NCATS MIPE library collection: ARD_JJKsccE7 cell viability assay (AID 1918929; note: potency is the fitted concentration of half-maximal effect;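 for viability: 100% = DMSO-only wells and 0% = media-only wells without cells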). The gist of the method: as §1
The target of assay [11] is Glutathione peroxidase 1 (Homo sapiens) (UniProt P07203). The assay is described as follows: Primary qHTS Assay for Inhibitors of Recombinant Selenoprotein Glutathione Peroxidase 1 (GPX1) (AID 1845191). For activity, negative = inhibition: % is set by controls: 0 for no effect and ±100 for the full control effect. Note: nearly all actives have a fitted effect of over 65% in size. The method, boiled down:
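NADPH consumption tracked by fluorescence at 340/450 nm between t=0 and t=15 min, room temperature. Final mix: 10 nM GPX1, 100 nM glutathione reductase, 1 mM GSH, 0.5 mM NADPH, 0.5 mM cumene hydroperoxide, 0.01% BSA; 30 min compound–enzyme preincubation.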

Assay [12] can be described thus: Quantitative High-Throughput drug screen in 47 multiple myeloma cell lines against the NCATS MIPE library collection: ARP1_JJKsccF8 cell viability assay (AID 1918928; note: nearly all actives have a fitted effect of over 40% in size; note: potency is the fitted concentration of half-maximal effect;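 for viability: 100% = DMSO only wells and 0% = medium only wells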). The gist of the method:
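Each line was plated at 500 cells/well and treated 48 h with library drugs. Viability came from CellTiter-Glo luminescence relative to DMSO and cell-free medium controls.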

Sequence of Phospholipid hydroperoxide glutathione peroxidase GPX4 (Homo sapiens) (P36969 whole entry, looked up): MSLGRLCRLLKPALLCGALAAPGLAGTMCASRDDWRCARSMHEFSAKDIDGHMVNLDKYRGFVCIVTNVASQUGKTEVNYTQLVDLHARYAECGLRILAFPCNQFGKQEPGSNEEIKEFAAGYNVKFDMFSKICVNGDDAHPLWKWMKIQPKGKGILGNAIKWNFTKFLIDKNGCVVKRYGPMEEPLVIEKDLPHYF
Sequence of Glutathione peroxidase 1 (Homo sapiens) (P07203 whole entry, looked up): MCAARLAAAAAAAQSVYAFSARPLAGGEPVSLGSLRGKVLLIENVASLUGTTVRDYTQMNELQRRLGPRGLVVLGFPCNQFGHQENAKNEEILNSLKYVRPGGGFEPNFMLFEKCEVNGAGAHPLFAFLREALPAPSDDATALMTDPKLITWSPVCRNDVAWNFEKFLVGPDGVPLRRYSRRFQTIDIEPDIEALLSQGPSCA

As for `C[N+]1(C)[C@@H]2C[C@@H](OC(=O)C(O)(c3cccs3)c3cccs3)C[C@H]1[C@@H]1O[C@@H]12`, the Potency entry in assay [1], in assay [2], in assay [3], in assay [5], in assay [6] and in assay [7] was “inactive” each time. The Potency result in assay [8], in assay [9] and in assay [10] was “inactive” in each case. Moreover, the result in assay [4] was inactive.

For the compound `CCCCCCCCCCCCc1ccc(S(=O)(=O)Nc2nncs2)cc1`, the Potency result in assay [11], in assay [6] and in [12] was “inactive” throughout. In addition, the Potency in assay [7] was 0.935 µM (active).

Consider `COC1=C(OC)C(=O)C(CC=C(C)CCC=C(C)CCC=C(C)CCC=C(C)CCC=C(C)CCC=C(C)CCC=C(C)CCC=C(C)CCC=C(C)CCC=C(C)C)=C(C)C1=O`, for which, in [11], the activity, negative = inhibition is 1.94% [at 4.49 µM]. In assay [1], the outcome is “inactive [at 4.52 µM]”. Further, the Potency entry in assay [9], in [12] and in assay [10] was “inactive” each time.

In the case of `Cn1cc(C2=C(c3c4n(c5ccccc35)CCC(CN)C4)C(=O)NC2=O)c2ccccc21` (stereo not given), the activity change, negative = inhibition in assay [1] was -6.23% [at 9.73 µM]. Further, the Potency in assay [6] was 18.7 µM (active); in [7] it was 5.26 µM (active); in [8], 9.35 µM (active); in assay [9], 10.5 µM (active); in [12], 18.7 µM (active); in assay [10], 7.43 µM (active).

In the case of `CCC(C)CCCCC(=O)N[C@@H](CCN)C(=O)NC(C(=O)N[C@H](CCN)C(=O)N[C@@H]1CCNC(=O)C([C@@H](C)O)NC(=O)[C@@H](CCN)NC(=O)[C@@H](CCN)NC(=O)[C@@H](CC(C)C)NC(=O)[C@H](Cc2ccccc2)NC(=O)[C@H](CCN)NC1=O)[C@@H](C)O` (stereo partly drawn) ({Octanoyl(6-Me)}-[Dab][ξThr(3R)][dDab][dDab][Dab]F[dL][dDab][dDab][ξThr(3R)]; lactam 4-C), the Potency entry in assay [1], in assay [6], in assay [7], in [8], in assay [9] and in assay [12] was “inactive” in each case.

`O=c1c(O)c(-c2ccc(O)c(O)c2)oc2cc(O)ccc12`: the Potency entry in [11] was “inactive”. The Potency is 20.9 µM (active) in assay [6]; 11.8 µM (active) in assay [7]; 20.9 µM (active) in assay [8]; 10.5 µM (active) in [9]; 20.9 µM (active) in assay [12].

Take `COC(=O)C1C2CC3c4[nH]c5cc(OC)ccc5c4CCN3CC2CC(OC(=O)c2cc(OC)c(OC)c(OC)c2)C1OC` (stereo not given): the Potency result in assay [11] is “inactive”. For the same compound, the Potency in assay [6] is 3.72 µM (active); in assay [9] it was 20.9 µM (active); in assay [10], 20.9 µM (active).

As for `O=C(c1ccc(F)cc1)N1CCC[C@H](c2nc(-c3ccc(F)cc3)no2)C1`, the Potency entry in assay [1], in assay [6], in assay [7], in assay [8], in [9] and in assay [12] was “inactive” throughout. For the same compound, in assay [10], the Potency result was “inactive”.

Take `C#CCC(Cc1cnc2nc(N)nc(N)c2n1)c1ccc(C(=O)N[C@@H](CCC(=O)O)C(=O)O)cc1` (stereo not given in full): the Potency entry in assay [11], in assay [7] and in assay [9] was “inactive” in each case. Also, in [12], the Potency was 0.0469 µM (active).

As to `Oc1cc2c(cc1O)C1c3ccc(O)c(O)c3OCC1(O)C2` (stereo not given), the Potency entry in assay [1], in assay [6], in [7], in [9], in assay [12] and in assay [10] was “inactive” in each case.

On to `CC(N[C@H]1CCCC[C@H]1NC(=O)c1ccc(Cl)cc1)c1cccc2ccccc12` (stereo not given in full), for which the Potency entry in [11], in assay [1] and in assay [12] was “inactive” each time. For the same compound, in assay [8], the Potency is 20.9 µM (active).

Consider `Nc1nc(N)c2nc(-c3cccc(O)c3)c(-c3cccc(O)c3)nc2n1`, for which, in assay [11], the Potency entry was “inactive”. For the same compound, the Potency is 10.5 µM (active) in assay [6]; 5.9 µM (active) in assay [7]; 18.7 µM (active) in assay [8]; 7.43 µM (active) in assay [9]; 20.9 µM (active) in [12]; 8.33 µM (active) in [10].

On to `COc1ccc(C=Cc2cc(OC)c(OC)c(OC)c2)cc1NC(=O)[C@H](N)CO`, for which the Potency entry in assay [11] and in [1] was “inactive” throughout. The Potency in assay [8] was 0.0105 µM (active); in assay [12] it was 0.0053 µM (active); in [10], 0.0118 µM (active).

Turning to `COc1cccc2c1C(=O)c1c(O)c3c(c(O)c1C2=O)C[C@@](O)(C(=O)CO)C[C@@H]3O[C@H]1C[C@H](N)[C@H](OC2CCCCO2)[C@H](C)O1` (stereo not given in full), the Potency result in [1], in assay [9] and in assay [10] was “inactive” each time. The Potency in [6] is 3.72 µM (active); in assay [7], 0.833 µM (active); in assay [8] it was 2.35 µM (active); in [12] it was 3.32 µM (active).

In the case of `Cc1cc(C(=O)NOCCO)c(Nc2ccc(I)cc2F)n(C)c1=O`, the Potency result in assay [11] and in assay [1] was “inactive” in each case. In [9], the Potency is 0.118 µM (active).

Consider `CCCCCCCCCCCCCCCC(=O)OC[C@@H](NC(=O)C(Cl)Cl)[C@H](O)c1ccc([N+](=O)[O-])cc1`, for which the Potency result in assay [11], in assay [1], in assay [8], in assay [9], in assay [12] and in assay [10] was “inactive” in each case.

With `CC(C=CC=C(C)C=CC1=C(C)CCCC1(C)C)=CC=CC=C(C)C=CC=C(C)C=CC1=C(C)CCCC1(C)C`, the outcome in assay [11] is “inactive [at 0.4 µM]”; in assay [1], “inactive [at 0.409 µM]”. The Potency is 6.62 µM (active) in assay [8], 20.9 µM (active) in assay [9] and 20.9 µM (active) in [10].

As to `Cc1cncc2cccc(S(=O)(=O)N3CCCN(C(=O)CN)C[C@@H]3C)c12`, the Potency result in [1], in [2], in assay [3] and in assay [5] was “inactive” in each case. For the same compound, the outcome in assay [4] was inactive. For the same compound, the Potency in [7] was 23.5 µM (active); in [8] it was 23.5 µM (active); in [9], 10.5 µM (active); in assay [10], 16.6 µM (active).

For `Cc1noc(-c2ccc(CSCCC(=O)O)cc2)c1NC(=O)OC(C)c1ccccc1Cl` (stereo not given), the Potency result in assay [11], in [8], in assay [12] and in [10] was “inactive” throughout.

As for `COc1cccc2c1C(=O)c1c(O)c3c(c(O)c1C2=O)C[C@@](O)(C(=O)CO)C[C@@H]3O[C@H]1C[C@H](N)[C@@H](O)[C@H](C)O1`, the Potency result in [1] was “inactive”. For the same compound, the Potency is 0.743 µM (active) in assay [6]; 0.209 µM (active) in assay [7]; 0.59 µM (active) in assay [8]; 1.18 µM (active) in assay [9]; 0.469 µM (active) in [12]; 2.64 µM (active) in assay [10].

In the case of `CC(=O)N1CCN(c2ccc(OCc3nn(C)c(C)c3-c3cccc4c(CCCOc5cccc6ccccc56)c(C(=O)O)n(Cc5cccnc5)c34)cc2)CC1`, the Potency in [6] is 10.5 µM (active); in [7], 0.332 µM (active); in [8] it was 0.105 µM (active); in [9] it was 0.0526 µM (active); in [12] it was 10.5 µM (active); in [10] it was 0.118 µM (active).

For the compound `CCN(CC)CCCCNc1ncc2c(n1)N(C)C(=O)N(c1c(Cl)c(OC)cc(OC)c1Cl)C2`, the Potency result in assay [1] and in assay [9] was “inactive” each time. In [8], the Potency was 18.7 µM (active).
